Source: ChEMBL document CHEMBL1157539, “Thousands of chemical starting points for antimalarial lead identification” (Nature, 2010)

Columns and labels:
Assay type in all cases: functional
Plasmodium falciparum [1] = assay: GSK_TCMDC: Inhibition of Plasmodium falciparum 3D7 in whole red blood cells, using parasite LDH activity as an index of growth. Test compounds present at 2uM
Plasmodium falciparum [2] = assay: GSK_TCMDC: Inhibition of Plasmodium falciparum Dd2 in whole red blood cells, using parasite LDH activity as an index of growth. Test compounds present at 2uM
HepG2 = assay: GSK_TCMDC: Percent inhibition of human HepG2 cell line. Test compounds present at 10uM.

SMILES	Inhibition (Plasmodium falciparum [1]) [%]	Inhibition (Plasmodium falciparum [2]) [%]	Inhibition (HepG2) [%]
O=C(C=Cc1ccc(Cl)c(Cl)c1)NCCCCCN1CCC(CCCNC(=O)c2sc3ccccc3c2Cl)CC1	93	40	99
O=C(Cc1c[nH]cn1)Nc1cccc(-c2ccc(-c3nc4cc(C(F)(F)F)ccc4[nH]3)s2)c1	100	99	5
COc1ccc(-c2ccc(NC(=O)c3cccc(F)c3)cc2)cc1CNC(C)C.O=C(O)C(F)(F)F	97	14	17
Fc1ccc2[nH]c(-c3ccc(-c4ccc(CNCCN5CCNCC5)cc4)cc3)nc2c1.O=C(O)C(F)(F)F	96	70	94
Cc1ccc(/C=C/C(=O)NCCCCCN2CCC(c3c[nH]c4ccccc34)CC2)cc1	86	7	36
COc1ccc(F)cc1-c1ccc(C(=O)N2CCCN(c3ccc(C#N)cn3)CC2)cc1	99	100	9
CC(CN1CCN(C)CC1)C(=O)Nc1ccc(-c2ccc(-c3nc4cc(F)ccc4[nH]3)cc2)cc1 (centres undefined)	100	87	19
CNCCNCc1cccc(-c2ccc(-c3nc4ccccc4[nH]3)s2)c1.O=C(O)C(F)(F)F	99	9	8
CN1CCCc2ccc(NC(=O)c3ccc(-c4cc(C(F)(F)F)nn4C)s3)cc2C1.O=C(O)C(F)(F)F	88	34	16
NC(=O)c1cccc(C(=O)Nc2ccc(-c3cccc(-c4nc5cc(F)ccc5[nH]4)c3)cc2)c1	94	5	45
COc1ccc2nc3cc(Cl)ccc3c(NCCO)c2c1.Cl	100	93	12
Cc1cc(N2CCCCC2)nc2ccc(NC(=O)c3cccc([N+](=O)[O-])c3)cc12	95	99	9
Cc1noc(C)c1-c1cccc(CNCc2ccc(-c3cccc(-c4nc5cccc(C)c5[nH]4)c3)cc2)c1.O=C(O)C(F)(F)F	100	94	24
CO/C(=C\C=C\c1cc2cc(Cl)c(Cl)cc2[nH]1)C(=O)NCCCN1CCN(c2cccc(OCC(=O)Nc3cccc(C(=O)c4ccccc4)c3)c2)CC1	94	88	48
Cc1cccc2nc(-c3ccc(-c4cccc(CN5CCN(c6ccc(C#N)cn6)CC5)c4)s3)[nH]c12.O=C(O)C(F)(F)F	85	8	37
COc1ccc2nccc([C@@H](O)CN3CCC(NCc4ccc5nsnc5c4)CC3)c2c1.O=C(O)C(=O)O	95	64	12
CC(C)Cn1c(Sc2ccc(C#N)c([N+](=O)[O-])c2)nnc1-c1cccs1	90	32	9
Cc1cc(CNCCCCCNCc2ccc(Cl)cc2)ccc1O	98	0	12
CCOc1cc(C(=O)Nc2cccnc2)cc(Br)c1OCCC(C)C	88	51	4
COc1cc2ncnc(Nc3ccc(OCc4ccccc4)c(C(F)(F)F)c3)c2cc1OC.Cl	100	78	8
Oc1cc(Nc2ccnc3cc(-c4cccc(CN5CCOCC5)c4)ccc23)c(F)cc1Cl	100	89	12
CCOc1ccccc1N1CCN(CCCNC(=O)/C(=C/C=C/c2cc3cc(Cl)c(Cl)cc3[nH]2)OC)CC1	98	93	45
CCOC(=O)NC1=NC(C)(C)N(OCCCOc2cc(Cl)c(Cl)cc2Cl)C(NC(=O)OCC)=N1	91	97	63
Nc1nc(N)c2cc(C(F)(F)F)ccc2n1	80	1	8
CCCCN1CC[C@@H](CCC(O)c2cc(OCCC)nc3ccc(OC)cc23)[C@@H](CC)C1.O=C(O)C(=O)O (some centres undefined)	100	99	23
Cc1cc(C2CCN(CCCCNC(=O)c3ccc(-c4ccc(C#N)cc4)cc3)CC2)c(C)cc1O	96	96	27
OC(c1ccccc1)C1CN(CCc2ccccc2)CCC1(O)c1ccccc1 (centres undefined)	97	92	0
COc1cccc(N(CCCN2C(=O)c3cccc4cccc(c34)C2=O)C(=O)c2ccccc2C)c1	86	70	20
